Results on nine molecules are retold here after PubChem BioAssay (NCI).

Test [1] in a line: NCI Yeast Anticancer Drug Screen. Data for the rad50 strain (AID 155).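 Also: 0% = growth of vehicle-only cultures of the same strain.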 The settings on record: S. cerevisiae rad50 strain growth inhibition, active compounds read high. A digest of the protocol: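 Inhibition values express reduced yeast growth in compound-treated cultures relative to vehicle-treated controls.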
Test [2] is described as follows: NCI Yeast Anticancer Drug Screen. Data for the mec2-1 strain (AID 157). The settings on record: S. cerevisiae mec2-1 strain, active compounds read high. In short, it runs like this: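 Test agents were screened against the mec2-1 yeast strain, with defined DNA repair or cell cycle alteration. Growth was scored as inhibition against vehicle-only controls.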
Test [3] is described as follows: NCI Yeast Anticancer Drug Screen. Data for the sgs1 mgt1 strain (AID 161).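 Also: 0% = growth of cultures given vehicle only.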 The settings on record: S. cerevisiae sgs1 mgt1 strain, active compounds read high. A digest of the protocol:
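Inhibition of yeast growth, normalised to vehicle-treated controls, is reported for a strain bearing genetic alterations in DNA damage repair.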

The nature of test [4]: NCI Yeast Anticancer Drug Screen. Data for the cln2 rad14 strain (AID 165).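 Also: 0% = growth equal to vehicle treated cultures.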 The settings on record: S. cerevisiae cln2 rad14 strain, active compounds read high. In short, it runs like this:
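Growth of compound-exposed yeast (cln2 rad14 genotype) measured and expressed as inhibition relative to vehicle.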

Test [5] can be described thus: NCI Yeast Anticancer Drug Screen. Data for the bub3 strain (AID 167). Particulars: S. cerevisiae bub3 mutant strain, active compounds read high. In short, it runs like this: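 Steps: expose the mutant yeast strain to compound; grow alongside vehicle-treated cultures; measure growth; express inhibition against the vehicle cultures.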
Test [6] is described as follows: NCI Yeast Anticancer Drug Screen. Data for the mlh1 rad18 strain (AID 175). The settings on record: S. cerevisiae mlh1 rad18 strain growth inhibition, active compounds read high. A digest of the protocol: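 In this whole-cell yeast screen, a strain with altered DNA damage repair is challenged with compound, and its growth is measured against matched vehicle-treated controls.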

[7] abbreviates: at 5.0 µM (retest, dose inferred, filed as 0.5).
Where [8] appears, read: at 50.0 µM (retest, dose inferred, filed as 5.0).

The structures appear in SMILES notation. The panel holds about 79,000 compounds, 15% with a hit somewhere; the sample as a whole holds those more often. Unmarked numbers belong to inactive results. The source made the active and inactive calls. Rule as the data show it: active = growth inhibition above about 70%; inactive = the rest.

`Cc1ccc(/C=C2\CCCC(CN3CCCCC3)C2=O)cc1` (configuration not stated): the growth inhibition in test [1] (setting [7]) is 23%; in test [1] (setting [8]), 99% (active); in test [1] (at 50.0 µM), 75% (active); in test [2] (setting [7]) it was 34%; in test [2] (setting [8]), 99% (active); in test [2] (at 50.0 µM), 83% (active). In addition, the growth inhibition in test [3] (setting [7]) is 30%; in test [3] (setting [8]), 99% (active); in test [3] (at 50.0 µM), 87.8% (active); in test [4] (setting [7]) it was 45%; in test [4] (setting [8]), 98% (active); in test [4] (at 50.0 µM), 73.3% (active). Besides, the growth inhibition was 37% in test [5] (setting [7]); 99% (active) in test [5] (setting [8]); 89.3% (active) in test [5] (at 50.0 µM); 32% in test [6] (setting [7]); 99% (active) in test [6] (setting [8]); 90% (active) in test [6] (at 50.0 µM).

For `CC1CC(c2ccccc2)(c2ccccc2)C(=O)C(C)N1C` (configuration not stated), the growth inhibition in test [1] (setting [7]) is -1%; in test [1] (setting [8]) it was 22%; in test [1] (at 50.0 µM), 13.6%; in test [2] (setting [7]), -2%; in test [2] (setting [8]), -5%; in test [2] (at 50.0 µM) it was 29.9%. Besides, the growth inhibition was 0% in test [3] (setting [7]); -19% in test [3] (setting [8]); 14.2% in test [3] (at 50.0 µM); -1% in test [4] (setting [7]); -2% in test [4] (setting [8]); 28% in test [4] (at 50.0 µM). In addition, the growth inhibition in test [5] (setting [7]) is -4%; in test [5] (setting [8]), 10%; in test [5] (at 50.0 µM) it was 72% (active); in test [6] (setting [7]) it was -3%; in test [6] (setting [8]) it was 7%; in test [6] (at 50.0 µM), 25.9%.

For `COc1ccccc1/C=C1\NC(=S)N(/C=C2\C(=O)Oc3ccccc3C2=O)C1=O`, the growth inhibition in test [1] (setting [7]) is 8%; in test [1] (setting [8]), 32%; in test [1] (at 50.0 µM) it was 73.2% (active); in test [2] (setting [7]), -7%; in test [2] (setting [8]) it was 25%; in test [2] (at 50.0 µM), 29.9%. Further, the growth inhibition in test [3] (setting [7]) is -6%; in test [3] (setting [8]) it was 38%; in test [3] (at 50.0 µM), 73% (active); in test [4] (setting [7]), -9%; in test [4] (setting [8]), 47%; in test [4] (at 50.0 µM) it was 64.7%. The growth inhibition in test [5] (setting [7]) was -27%; in test [5] (setting [8]) it was 37%; in test [5] (at 50.0 µM), 79.1% (active); in test [6] (setting [7]), 9%; in test [6] (setting [8]), 50%; in test [6] (at 50.0 µM) it was 85.9% (active).

For `Cc1cccc(Cl)c1NC(=O)/C=C/c1ccccc1`, the growth inhibition in test [1] (setting [7]) was 41%; in test [1] (setting [8]), 44%; in test [1] (at 50.0 µM), -22.1%; in test [2] (setting [7]), 44%; in test [2] (setting [8]) it was 44%; in test [2] (at 50.0 µM) it was -6.05%. Moreover, the growth inhibition is -1% in test [3] (setting [7]); 23% in test [3] (setting [8]); 1.1% in test [3] (at 50.0 µM); 29% in test [4] (setting [7]); 6% in test [4] (setting [8]); -1.6% in test [4] (at 50.0 µM). The growth inhibition is 27% in test [5] (setting [7]); 39% in test [5] (setting [8]); 8.6% in test [5] (at 50.0 µM); 35% in test [6] (setting [7]); 48% in test [6] (setting [8]); -6.65% in test [6] (at 50.0 µM).

For the molecule `O=Cc1ccc([N+](=O)[O-])o1`, the growth inhibition in test [1] (setting [7]) was 36%; in test [1] (setting [8]), 98% (active); in test [1] (at 50.0 µM), 99.6% (active); in test [2] (setting [7]), 7%; in test [2] (setting [8]), 99% (active); in test [2] (at 50.0 µM) it was 99.4% (active). For the same molecule, the growth inhibition in test [3] (setting [7]) was 13%; in test [3] (setting [8]) it was 99% (active); in test [3] (at 50.0 µM), 99.6% (active); in test [4] (setting [7]), -1%; in test [4] (setting [8]) it was 85% (active); in test [4] (at 50.0 µM) it was 98.6% (active). In addition, the growth inhibition in test [5] (setting [7]) was -3%; in test [5] (setting [8]), 57%; in test [5] (at 50.0 µM), 99.8% (active); in test [6] (setting [7]), 20%; in test [6] (setting [8]), 99% (active); in test [6] (at 50.0 µM) it was 99.5% (active).

For the molecule `Cc1ccccc1C(=O)C(C)c1ccccc1` (configuration not stated), the growth inhibition in test [1] (setting [7]) was -19%; in test [1] (setting [8]) it was -6%; in test [1] (at 50.0 µM) it was 6.35%; in test [2] (setting [7]), -8%; in test [2] (setting [8]), -4%; in test [2] (at 50.0 µM) it was 9.25%. For the same molecule, the growth inhibition is -2% in test [3] (setting [7]); -7% in test [3] (setting [8]); 12.5% in test [3] (at 50.0 µM); -35% in test [4] (setting [7]); -5% in test [4] (setting [8]); 44.4% in test [4] (at 50.0 µM). The growth inhibition in test [5] (setting [7]) is -8%; in test [5] (setting [8]), 3%; in test [5] (at 50.0 µM), 4.5%; in test [6] (setting [7]), -24%; in test [6] (setting [8]), 4%; in test [6] (at 50.0 µM), -9.2%.

With `COC(=O)C1C(O)C(C)C(=O)C(C)/C=C\C=C(C)C(=O)Nc2c(C)c(OC(C)=O)c3c(c2O)C(=O)C(C)=C2OCOC(=C23)C(C)=CC(C)(O)C(O)C(C)C1O` (configuration not stated), the growth inhibition in test [1] (setting [7]) is 9%; in test [1] (setting [8]), 52%; in test [1] (at 50.0 µM), 88.1% (active); in test [2] (setting [7]), -3%; in test [2] (setting [8]), 77% (active); in test [2] (at 50.0 µM) it was 88.8% (active). The growth inhibition in test [3] (setting [7]) was 0%; in test [3] (setting [8]) it was 59%; in test [3] (at 50.0 µM), 92.2% (active); in test [4] (setting [7]), 9%; in test [4] (setting [8]), 75% (active); in test [4] (at 50.0 µM), 75.6% (active). In addition, the growth inhibition in test [5] (setting [7]) is -4%; in test [5] (setting [8]) it was 76% (active); in test [5] (at 50.0 µM), 87.3% (active); in test [6] (setting [7]) it was -19%; in test [6] (setting [8]), 68%; in test [6] (at 50.0 µM) it was 81% (active).

`COc1ccc2nc3cc(Cl)ccc3c(Nc3ccc(O)c(CN4CCN(C)CC4)c3)c2c1`: the growth inhibition in test [1] (setting [7]) is 25%; in test [1] (setting [8]), 43%; in test [1] (at 50.0 µM), 66.9%; in test [2] (setting [7]) it was 7%; in test [2] (setting [8]), -11%; in test [2] (at 50.0 µM), -26.7%. The growth inhibition in test [3] (setting [7]) was 8%; in test [3] (setting [8]) it was 6%; in test [3] (at 50.0 µM), 32%; in test [4] (setting [7]), 21%; in test [4] (setting [8]), 2%; in test [4] (at 50.0 µM) it was 27.6%. Also, the growth inhibition is 8% in test [5] (setting [7]); 6% in test [5] (setting [8]); -33.8% in test [5] (at 50.0 µM); 13% in test [6] (setting [7]); 1% in test [6] (setting [8]); -2.9% in test [6] (at 50.0 µM).

On to `CCOc1ccc2nc([NH-])sc2c1.CCOc1ccc2nc([NH-])sc2c1.CCOc1ccc2nc([NH-])sc2c1.CCOc1ccc2nc([NH-])sc2c1.[Cl][Rh][Cl]`, for which the growth inhibition is -5% in test [1] (setting [7]); 46% in test [1] (setting [8]); 29.9% in test [1] (at 50.0 µM); 0% in test [2] (setting [7]); 32% in test [2] (setting [8]); 31.6% in test [2] (at 50.0 µM). In addition, the growth inhibition is 4% in test [3] (setting [7]); 63% in test [3] (setting [8]); 67.2% in test [3] (at 50.0 µM); -5% in test [4] (setting [7]); 26% in test [4] (setting [8]); 30.1% in test [4] (at 50.0 µM). For the same molecule, the growth inhibition is -10% in test [5] (setting [7]); 34% in test [5] (setting [8]); 0.25% in test [5] (at 50.0 µM); 6% in test [6] (setting [7]); 81% (active) in test [6] (setting [8]); 80% (active) in test [6] (at 50.0 µM).
